Experiments:
Experiment in all cases: PBM; 200 nM protein, PBS
Details in all cases: dsDNA, one strand shown
CRX [1] = target: CRX (Homo sapiens, UniProt O43186 26-111)
CRX [2] = target: CRX (Homo sapiens, UniProt O43186 26-111, E42D)
PITX2 = PITX2 (Homo sapiens, UniProt Q99697 72-157)
CRX [3] = target: CRX (Homo sapiens, UniProt O43186 26-111, R41L)
VAX1 [4] = target: VAX1 (Homo sapiens, UniProt Q5SQQ9 86-172)
VAX1 [5] = target: VAX1 (Homo sapiens, UniProt Q5SQQ9 86-172, T142I)
VAX1 [6] = target: VAX1 (Homo sapiens, UniProt Q5SQQ9 86-172, K157R)
Chain of VAX1 (Homo sapiens, UniProt Q5SQQ9 86-172, K157R) (Q5SQQ9 86-172 K157R): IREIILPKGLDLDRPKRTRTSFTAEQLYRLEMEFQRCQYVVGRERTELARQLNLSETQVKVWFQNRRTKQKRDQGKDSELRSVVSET

Chain of CRX (Homo sapiens, UniProt O43186 26-111, E42D) (O43186 26-111 E42D): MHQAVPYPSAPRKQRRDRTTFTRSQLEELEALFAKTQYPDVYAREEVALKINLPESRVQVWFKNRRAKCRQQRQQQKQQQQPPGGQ
Chain of CRX (Homo sapiens, UniProt O43186 26-111, R41L) (O43186 26-111 R41L): as the sequence (O43186 26-111 E42D) above, with R16L, D17E counted along it
Chain of CRX (Homo sapiens, UniProt O43186 26-111) (O43186 26-111): as the sequence (O43186 26-111 E42D) above, with D17E counted along it
Chain of VAX1 (Homo sapiens, UniProt Q5SQQ9 86-172, T142I) (Q5SQQ9 86-172 T142I): as the sequence (Q5SQQ9 86-172 K157R) above, with T57I, R72K counted along it
Chain of VAX1 (Homo sapiens, UniProt Q5SQQ9 86-172) (Q5SQQ9 86-172): as the sequence (Q5SQQ9 86-172 K157R) above, with R72K counted along it

Row | Sequence | binding signal (CRX [1]) | binding signal (CRX [2]) | binding signal (PITX2) | binding signal (CRX [3]) | binding signal (VAX1 [4]) | binding signal (VAX1 [5]) | binding signal (VAX1 [6])
1 | ACGGATTA | 13.5 upbm affinity estimate (log intensity, higher = more binding, comparable within an allelic series) | 13.5 upbm affinity estimate (log intensity, higher = more binding, comparable within an allelic series) | 13.1 upbm affinity estimate (log intensity, higher = more binding, comparable within an allelic series) | 13.5 upbm affinity estimate (log intensity, higher = more binding, comparable within an allelic series) | – | – | –
2 | GGATTATA | 13.5 upbm affinity estimate (log intensity, higher = more binding, comparable within an allelic series) | 13.6 upbm affinity estimate (log intensity, higher = more binding, comparable within an allelic series) | 13.2 upbm affinity estimate (log intensity, higher = more binding, comparable within an allelic series) | 13.7 upbm affinity estimate (log intensity, higher = more binding, comparable within an allelic series) | – | – | –
3 | AGGATTAT | 13.4 upbm affinity estimate (log intensity, higher = more binding, comparable within an allelic series) | 13.5 upbm affinity estimate (log intensity, higher = more binding, comparable within an allelic series) | 13.2 upbm affinity estimate (log intensity, higher = more binding, comparable within an allelic series) | 13.5 upbm affinity estimate (log intensity, higher = more binding, comparable within an allelic series) | – | – | –
4 | GGATTACC | 13.3 upbm affinity estimate (log intensity, higher = more binding, comparable within an allelic series) | 13.3 upbm affinity estimate (log intensity, higher = more binding, comparable within an allelic series) | 13.1 upbm affinity estimate (log intensity, higher = more binding, comparable within an allelic series) | 13.3 upbm affinity estimate (log intensity, higher = more binding, comparable within an allelic series) | – | – | –
5 | AGATTAAT | 12.9 upbm affinity estimate (log intensity, higher = more binding, comparable within an allelic series) | 12.9 upbm affinity estimate (log intensity, higher = more binding, comparable within an allelic series) | 12.6 upbm affinity estimate (log intensity, higher = more binding, comparable within an allelic series) | 12.5 upbm affinity estimate (log intensity, higher = more binding, comparable within an allelic series) | – | – | –
6 | ATAGATTA | 12.7 upbm affinity estimate (log intensity, higher = more binding, comparable within an allelic series) | 12.5 upbm affinity estimate (log intensity, higher = more binding, comparable within an allelic series) | 12.3 upbm affinity estimate (log intensity, higher = more binding, comparable within an allelic series) | 12.3 upbm affinity estimate (log intensity, higher = more binding, comparable within an allelic series) | – | – | –
7 | CCGGATTA | 13.5 upbm affinity estimate (log intensity, higher = more binding, comparable within an allelic series) | 13.6 upbm affinity estimate (log intensity, higher = more binding, comparable within an allelic series) | 13.1 upbm affinity estimate (log intensity, higher = more binding, comparable within an allelic series) | 13.5 upbm affinity estimate (log intensity, higher = more binding, comparable within an allelic series) | – | – | –
8 | GAGATTAA | 13.1 upbm affinity estimate (log intensity, higher = more binding, comparable within an allelic series) | 13.1 upbm affinity estimate (log intensity, higher = more binding, comparable within an allelic series) | 12.8 upbm affinity estimate (log intensity, higher = more binding, comparable within an allelic series) | 12.8 upbm affinity estimate (log intensity, higher = more binding, comparable within an allelic series) | – | – | –
9 | CCTCTGAC | 7.95 upbm affinity estimate (log intensity, higher = more binding, comparable within an allelic series) | 8.28 upbm affinity estimate (log intensity, higher = more binding, comparable within an allelic series) | 7.92 upbm affinity estimate (log intensity, higher = more binding, comparable within an allelic series) | 8.19 upbm affinity estimate (log intensity, higher = more binding, comparable within an allelic series) | – | – | –
10 | GAGGATTA | 13.5 upbm affinity estimate (log intensity, higher = more binding, comparable within an allelic series) | 13.6 upbm affinity estimate (log intensity, higher = more binding, comparable within an allelic series) | 13.1 upbm affinity estimate (log intensity, higher = more binding, comparable within an allelic series) | 13.4 upbm affinity estimate (log intensity, higher = more binding, comparable within an allelic series) | – | – | –
11 | AGGGATTA | 13.6 upbm affinity estimate (log intensity, higher = more binding, comparable within an allelic series) | 13.7 upbm affinity estimate (log intensity, higher = more binding, comparable within an allelic series) | 13.5 upbm affinity estimate (log intensity, higher = more binding, comparable within an allelic series) | 13.7 upbm affinity estimate (log intensity, higher = more binding, comparable within an allelic series) | – | – | –
12 | GAAGATTA | 12.8 upbm affinity estimate (log intensity, higher = more binding, comparable within an allelic series) | 12.8 upbm affinity estimate (log intensity, higher = more binding, comparable within an allelic series) | 12.4 upbm affinity estimate (log intensity, higher = more binding, comparable within an allelic series) | 12.5 upbm affinity estimate (log intensity, higher = more binding, comparable within an allelic series) | – | – | –
13 | CGGATTAA | 13.7 upbm affinity estimate (log intensity, higher = more binding, comparable within an allelic series) | 13.8 upbm affinity estimate (log intensity, higher = more binding, comparable within an allelic series) | 13.4 upbm affinity estimate (log intensity, higher = more binding, comparable within an allelic series) | 13.7 upbm affinity estimate (log intensity, higher = more binding, comparable within an allelic series) | – | – | –
14 | TGGATTAA | 13.4 upbm affinity estimate (log intensity, higher = more binding, comparable within an allelic series) | 13.5 upbm affinity estimate (log intensity, higher = more binding, comparable within an allelic series) | 13.3 upbm affinity estimate (log intensity, higher = more binding, comparable within an allelic series) | 13.2 upbm affinity estimate (log intensity, higher = more binding, comparable within an allelic series) | – | – | –
15 | TAATCTCA | 12.7 upbm affinity estimate (log intensity, higher = more binding, comparable within an allelic series) | 12.7 upbm affinity estimate (log intensity, higher = more binding, comparable within an allelic series) | 12.4 upbm affinity estimate (log intensity, higher = more binding, comparable within an allelic series) | 12.4 upbm affinity estimate (log intensity, higher = more binding, comparable within an allelic series) | – | – | –
16 | CGCTGCCG | 8.07 upbm affinity estimate (log intensity, higher = more binding, comparable within an allelic series) | 8.09 upbm affinity estimate (log intensity, higher = more binding, comparable within an allelic series) | – | 8.04 upbm affinity estimate (log intensity, higher = more binding, comparable within an allelic series) | 6.84 upbm affinity estimate (log intensity, higher = more binding, comparable within an allelic series) | 7.05 upbm affinity estimate (log intensity, higher = more binding, comparable within an allelic series) | 6.97 upbm affinity estimate (log intensity, higher = more binding, comparable within an allelic series)
17 | CTTAATCC | 13.7 upbm affinity estimate (log intensity, higher = more binding, comparable within an allelic series) | 13.8 upbm affinity estimate (log intensity, higher = more binding, comparable within an allelic series) | 13.5 upbm affinity estimate (log intensity, higher = more binding, comparable within an allelic series) | 13.5 upbm affinity estimate (log intensity, higher = more binding, comparable within an allelic series) | – | – | –
